Seven molecules from PubChem BioAssay (Tox21) can be followed below.

A short description of test [1]: qHTS assay for small molecules that induce genotoxicity in human embryonic kidney cells expressing luciferase-tagged ATAD5 (AID 651632). Note: nearly all actives have a fitted effect of over 15% in size. In outline: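 ATAD5-luc HEK293T, 2,000 cells/well; cpd or DMSO pin-transferred; 16 hr, 37C/5% CO2; Amplite 30 min RT; luminescence.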
A general note: In qHTS, concentration-response curves come from the screen itself.

A short description of test [2]: qHTS assay for small molecule agonists of the p53 signaling pathway - cell viability (AID 651633; calls by dose curve; note: nearly all actives have a fitted effect of over 30% in size; note: potency is the fitted concentration of half-maximal effect). The procedure, abridged:
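p53RE-bla cells were treated with compound for 16 hours at 37 C. Cytotoxicity was then measured as CellTiter-Glo luminescence after 30 min at room temperature.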

Test [3] in a line: qHTS assay for small molecules that induce genotoxicity in human embryonic kidney cells expressing luciferase-tagged ATAD5 - cell viability (AID 651634; calls by dose curve; note: nearly all actives have a fitted effect of over 25% in size). The procedure, abridged: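 Fluorescence from CellTiter-Fluor, reporting protease activity within live cells, served as the viability read-out. HEK293T cells carrying luciferase-tagged ATAD5 had been treated with compound for 15.5 hr at 37C.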

A short description of test [4]: qHTS assay for small molecule disruptors of the mitochondrial membrane potential - cell viability (AID 720634; calls by dose curve;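 note: human HepG2 liver cancer cells; series mostly up to about 83 µM; nearly all actives have a fitted effect of over 20% in size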). The procedure, abridged: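 Cells: HepG2, 2,000/well, attached overnight. Compound 1 hr, 37 C/5% CO2. +m-MPI dye, +CellTiter-Glo 30 min RT. Readout: luminescence (ATP).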
The nature of test [5]: qHTS assay for small molecule disruptors of the mitochondrial membrane potential (AID 720635). Note: potency is the fitted concentration of half-maximal effect. The procedure, abridged:
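HepG2 cells exposed to compound 1 hr at 37C, then Mito-MPS dye 30 min. Ratio read of aggregate (540/590 nm) versus monomer (490/535 nm) fluorescence.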

A short description of test [6]: qHTS assay to test for compound auto fluorescence at 590 nm (red) in HepG2 cells (AID 720674). In outline: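 HepG2 cells, 2,000 per well in MEM with 10% FBS, attached overnight at 37 C, then got 23 nL compound or DMSO. After 1 hr at 37 C, 5% CO2, red fluorescence was read at 540/590 nm against Rose Bengal sodium as reference.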
Test [7] in a line: qHTS assay to test for compound auto fluorescence at 535 nm (green) in HepG2 cells (AID 720675).
Test [8] in a line: qHTS assay to test for compound auto fluorescence at 460 nm (blue) in HEK293 cells (AID 720678). The procedure, abridged:
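HEK293, 2,000 cells/well, 10% dialyzed FBS; attach 4-5 hr 37C; pin compound or DMSO; o/n 37C/5% CO2; fluorescence 405/460 nm; triamterene-equivalent units.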

A short description of test [9]: qHTS assay to test for compound auto fluorescence at 590 nm (red) in HEK293 cells (AID 720679). The procedure, abridged: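 Intensity at 540nm excitation and 590nm emission is reported as Rose Bengal sodium-equivalent autofluorescence. Measurements followed overnight exposure (37C, 5% CO2) of HEK293 cells, 2,000 per well, to 23 nL compound.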
The nature of test [10]: qHTS assay to test for compound auto fluorescence at 535 nm (green) in HEK293 cells (AID 720680).
The nature of test [11]: qHTS assay to test for compound auto fluorescence at 460 nm (blue) in HEK293 cell free culture (AID 720681). In outline:
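Compounds were added to cell-free DMEM with 10% FBS and fluorescence read directly. The blue channel used 405 nm excitation and 460 nm emission, with triamterene as the reference fluorophore.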

Test [12] can be described thus: qHTS assay to test for compound auto fluorescence at 535 nm (green) in HEK293 cell free culture (AID 720682). In outline:
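Steps: dispense DMEM/10% FBS into empty wells; pin in compound or DMSO; measure fluorescence at 485/535 nm. Values are fluorescein equivalents.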

Test [13] can be described thus: qHTS assay to test for compound auto fluorescence at 590 nm (red) in HEK293 cell free culture (AID 720683). The procedure, abridged: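 Cell-free wells of DMEM with 10% FBS received compound, and intrinsic fluorescence was read at excitation/emission 540/590 nm. Values expressed as equivalence to Rose Bengal sodium.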
Test [14] is described as follows: qHTS assay to test for compound auto fluorescence at 590 nm (red) in HepG2 cell free culture (AID 720684). In outline: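 Compound was pinned into wells holding MEM with 10% FBS and no cells, and red fluorescence was read at Ex/Em 540/590 nm. Signal is expressed as auto fluorescence equivalency relative to Rose Bengal sodium.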
Test [15] can be described thus: qHTS assay to test for compound auto fluorescence at 460 nm (blue) in HepG2 cell free culture (AID 720685). The procedure, abridged:
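Compound (23 nL) or DMSO pinned into cell-free MEM with 10% FBS; blue fluorescence read at 405/460 nm excitation/emission, expressed as auto-fluorescence equivalency to triamterene.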

The nature of test [16]: qHTS assay to test for compound auto fluorescence at 535 nm (green) in HepG2 cell free culture (AID 720686).
The nature of test [17]: qHTS assay to test for compound auto fluorescence at 460 nm (blue) in HepG2 cells (AID 720687). The procedure, abridged:
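HepG2 cells in MEM with 10% FBS, attached overnight at 37 C, were exposed to compound or DMSO for 1 hr at 37 C, 5% CO2. Blue fluorescence was read at 405/460 nm, with triamterene as reference fluorophore.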

Test [18] addresses Glucocorticoid receptor (Homo sapiens) (UniProt P04150). Put plainly: qHTS assay to identify small molecule agonists of the glucocorticoid receptor (GR) signaling pathway (AID 720691; active = well fitted activation curve with a large enough effect in the signal ratio in the repeat runs, not every such curve was filed as active; the % refers to the signal ratio). The procedure, abridged: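 Fluorescence intensity from LiveBLAzer B/G FRET substrate (2 h, room temperature) reports beta-lactamase expression driven by the glucocorticoid response element in GR-bla HeLa cells after 18 h compound exposure at 37 C.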

A short description of test [19]: qHTS assay for small molecule agonists of the p53 signaling pathway (AID 651631; calls by dose curve; note: nearly all actives have a fitted effect of over 15% in size; note: potency is the fitted concentration of half-maximal effect). In outline: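 HCT-116 p53RE-bla reporter line, 16 h compound treatment at 37 °C, then fluorescence after 2 h with B/G FRET substrate.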
Test [20] concerns the target Glucocorticoid receptor (Homo sapiens) (UniProt P04150). Put plainly: qHTS assay to identify small molecule antagonists of the glucocorticoid receptor (GR) signaling pathway (AID 720692; active = well fitted inhibition curve with a large enough effect in the signal ratio in the repeat runs, not every such curve was filed as active; the % refers to the signal ratio; note: potency is the fitted concentration of half-maximal effect). The procedure, abridged:
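HeLa GR-bla cells; cmpd + dex 5 nM final, 18 h 37 C; LiveBLAzer B/G FRET substrate 2 h RT; fluorescence intensity read. Antagonist mode, qHTS.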

SMILES strings stand for the structures. Where “and” joins values, the source holds several entries; their conditions need not be identical. Equal values may be shown once. Results filed as inconclusive are left out. Some compounds were tested as several samples or in several runs, with calls that do not always agree. Calls of active or inactive are those of the source. Unless noted, calls come from the whole dose curve; as a rule, active = well fitted curve in the direction sought with a large enough effect in the repeat runs; inconclusive = weak or mixed curves; inactive = no such curve, though single readings can be large; an effect the other way counts as inactive or inconclusive.

Sequence of Glucocorticoid receptor (Homo sapiens) (P04150 whole entry, looked up): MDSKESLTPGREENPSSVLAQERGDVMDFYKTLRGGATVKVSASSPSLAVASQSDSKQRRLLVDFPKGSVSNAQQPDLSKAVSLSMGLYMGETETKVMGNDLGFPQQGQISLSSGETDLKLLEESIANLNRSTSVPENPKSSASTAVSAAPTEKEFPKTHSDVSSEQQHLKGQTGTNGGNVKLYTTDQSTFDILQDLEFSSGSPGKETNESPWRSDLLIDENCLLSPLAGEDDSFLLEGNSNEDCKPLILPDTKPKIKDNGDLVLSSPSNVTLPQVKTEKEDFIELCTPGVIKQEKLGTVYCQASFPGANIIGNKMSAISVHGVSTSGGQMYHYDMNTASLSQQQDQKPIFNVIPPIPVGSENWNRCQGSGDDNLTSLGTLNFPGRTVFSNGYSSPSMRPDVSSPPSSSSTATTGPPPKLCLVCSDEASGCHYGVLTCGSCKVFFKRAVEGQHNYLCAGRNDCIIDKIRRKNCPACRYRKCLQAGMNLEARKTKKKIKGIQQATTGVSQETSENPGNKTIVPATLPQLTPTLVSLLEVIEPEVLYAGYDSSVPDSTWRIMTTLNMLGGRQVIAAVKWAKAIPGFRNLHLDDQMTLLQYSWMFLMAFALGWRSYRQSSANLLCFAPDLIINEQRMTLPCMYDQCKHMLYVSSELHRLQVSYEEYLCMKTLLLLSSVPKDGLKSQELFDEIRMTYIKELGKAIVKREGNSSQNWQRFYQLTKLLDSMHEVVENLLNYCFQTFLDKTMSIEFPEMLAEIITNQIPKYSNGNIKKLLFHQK

Take `CCCCCCCCCCOC(=O)c1ccccc1C(=O)OCCCCCCCC`: the Potency entry in test [1], in test [2], in test [3], in [4], in test [5] and in [6] was “inactive” in each case. For the same molecule, the Potency entry in [7], in test [8], in [9], in test [10], in test [11] and in test [12] was “inactive” throughout. For the same molecule, the Potency entry in test [13], in test [14], in test [15], in [16], in [17] and in [18] was “inactive” in each case.

Consider `CCCC(=O)OC(C)(C)Cc1ccccc1`, for which the Potency result in [19], in test [2], in test [3], in [4], in test [6] and in [7] was “inactive” in each case. Also, the Potency entry in test [8], in [9], in test [10], in test [11], in test [12] and in test [13] was “inactive” throughout. The Potency entry in [14], in [15], in test [16], in test [17], in test [18] and in test [20] was “inactive” in each case.

Take `CC1(C)[C@@H](O)CC[C@]2(C)[C@H]3C(=O)C=C4[C@@H]5C[C@@](C)(C(=O)O)CC[C@]5(C)CC[C@@]4(C)[C@]3(C)CC[C@@H]12`: the Potency entry in [1], in test [3], in test [4], in test [6], in test [7] and in test [8] was “inactive” each time. The Potency result in [9], in test [10], in test [11], in test [12], in test [13] and in test [14] was “inactive” in each case. The Potency entry in test [15], in test [16] and in [17] was “inactive” throughout. In addition, the Potency is 23.7 µM (active) and inactive in test [2]; 23.7 µM (active) and 67.8 µM (active) in test [5]; 23.9 µM (active) and 21.3 µM (active) and 43.2 µM (active) in test [20].

Turning to `CCC(CC)(CC(=O)Nc1cccc(/C=C/c2nc(C3CCC3)cs2)c1)C(=O)O`, the Potency result in test [19], in test [2], in test [3], in test [6], in test [7] and in test [9] was “inactive” throughout. The Potency result in test [10], in test [11], in test [12], in test [13], in [14] and in test [15] was “inactive” throughout. The Potency result in test [16] and in test [17] was “inactive” in each case. In [5], the Potency is 27.8 µM (active).

With `NC(=S)NC(N)=S`, the Potency entry in test [1], in [2], in test [3], in [4], in test [5] and in test [6] was “inactive” throughout. For the same molecule, the Potency result in test [7], in [8], in test [9], in [10], in test [11] and in test [12] was “inactive” in each case. For the same molecule, the Potency entry in [13], in [14], in [15], in test [16], in test [17] and in [18] was “inactive” throughout. In addition, the Potency entry in test [20] is “inactive”.

For the molecule `C=Cc1ccccc1C=C`, the Potency entry in test [1], in test [2], in test [3], in [4], in test [5] and in test [6] was “inactive” in each case. Also, the Potency result in [7], in test [8], in test [9], in test [10], in test [11] and in test [12] was “inactive” throughout. The Potency result in test [13], in test [14], in [15], in test [16], in test [17] and in [18] was “inactive” in each case. The Potency result in test [20] is “inactive”.

With `COc1cc2nc(N3CCN(C(=O)c4ccco4)CC3)nc(N)c2cc1OC`, the Potency in test [19] is 13.3 µM (active). Moreover, the Potency entry in [2], in test [4], in test [5], in [6], in test [7] and in test [9] was “inactive” throughout. For the same molecule, the Potency entry in [11], in [12], in [13], in test [14], in [15] and in test [16] was “inactive” throughout. For the same molecule, the Potency entry in [17] and in [18] was “inactive” in each case.
